Source: PubChem (National Center for Advancing Translational Sciences (NCATS))
Shiga toxin inh: A qHTS for Small Molecule Inhibitors of Shiga Toxin; inhibition, % at 38.7 µM; hit rate 9.2% among 290,000; Vero cells, Shiga toxin protein synthesis inhibition reporter; in the data active = inhibition mostly above about 28%, no sharp cut-off; inactive = mostly below about 43%
Pf growth 48h: Primary qHTS for delayed death inhibitors of the malarial parasite plastid, 48 hour incubation. P. falciparum luciferase growth in erythrocytes, 48 h. Potency, µM (highest dose often 28.7 µM), hits mostly inhibitors. hit rate 5.9% among 310,000. AID 504832, 2011
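Cell-based growth assay: transgenic P. falciparum expressing firefly luciferase, cultured in red cells within RPMI 1640 containing 0.5% w/v Albumax, 24 mM bicarbonate and gentamycin. A drop in luciferase activity indicates inhibition.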
SARS PLpro yeast: qHTS of Yeast-based Assay for SARS-CoV PLP | hit rate 0.19% among 330,000 | AID 485353, 2010 | S. cerevisiae expressing SARS-CoV PLpro, growth rescue | Potency, µM (titrated, usually from 32.9 µM), hits mostly activators; calls by dose curve; also: nearly all actives have a fitted effect of over 55% in size
Pf growth 96h: Primary qHTS for delayed death inhibitors of the malarial parasite plastid, 96 hour incubation | P. falciparum luciferase reporter growth, 96 h | Potency, µM (top dose mostly 28.7 µM), most hits filed as inhibitors | hit rate 6.9% among 320,000
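Readout is luminescence from an integrated firefly luciferase in P. falciparum. Red cells, 2% hematocrit and 0.05% parasitemia final, were cultured with compound through two parasite generations (96 hours) at 37 C, 5% CO2.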
Cycloheximide cs: Cycloheximide Counterscreen for Small Molecule Inhibitors of Shiga Toxin; cell reporter, cycloheximide protein synthesis inhibition counterscreen; max response, %; hit rate 12% among 300,000; AID 2314, 2010; in the data active = max response mostly above about 13%, no sharp cut-off; inactive = mostly below about 14%; also: read at 38.3 µM for the half of the compounds with a filed dose
AMA1-RON2 inh: qHTS for Inhibitors of AMA1-RON; Towards Development of Antimalarial Drug Lead: Primary Screen | AlphaScreen AMA1-biotinylated RON2 peptide binding | Potency, µM (top dose mostly 58.2 µM), hits mostly inhibitors | hit rate 0.2% among 360,000; also: nearly all actives have a fitted effect of over 45% in size
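AMA1 (3D7) with his tag at 25 nM final met compounds first, then biotinylated RON2 peptide at 25 nM; detection used donor plus acceptor beads, 10 µg/mL apiece, read by AlphaScreen after 30 min at room temperature.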
A number is an active result; – = inactive; ? = inconclusive; · = no result shown; [ ] = remark or other dose. This is a sample that favours compounds with a hit; in the whole collection about 19% have one here. Unless noted, calls follow the shape of the dose curve; as a rule, active = well fitted curve in the direction sought with a large enough effect; inconclusive = small, poorly fitted or top-dose-only effect, or another doubt; inactive = no such curve, though single readings can be large; an effect the other way counts as inactive or inconclusive.

SMILES | Shiga toxin inh | Pf growth 48h | SARS PLpro yeast | Pf growth 96h | Cycloheximide cs | AMA1-RON2 inh
CC(=O)Nc1cccc2c1Cc1ccccc1-2 | – | – | – | – | 41 | –
CC1(C2CC2)NC(=O)N(CC(=O)N2CCN(c3ccc(F)cc3)CC2)C1=O (stereo not given) | · | – | – | – | · | –
COc1ccc(C)cc1NC(=O)c1cc2c(s1)CCC2 | – | – | – | ? | 20 | –
CCOC(=O)C1(Cc2ccccc2)CCCN(Cc2cccc(C(C)=O)c2)C1 (stereo not given) | – | ? | – | – | – | –
CCN(CC)c1nc(-c2ccccn2)nc(-c2ccccc2)c1C#N | – | ? | – | 4.1µM | – | –
CCOC(=O)c1sc(N2C(=O)C(O)=C(C(=O)c3ccc(C)o3)C2c2cccc([N+](=O)[O-])c2)nc1C (stereo not given) | – | – | – | 14.7µM | – | –
CC(=O)NC(CC(=O)Nc1ccc(S(=O)(=O)Nc2nccs2)cc1)c1ccccc1 (stereo not given) | · | ? | – | – | · | –
c1ccc2c(c1)Sc1ccccc1-n1cnnc1-2 | – | ? | – | 9.28µM | – | –
COc1ncc(-c2ccc(N3C(c4ccsc4)=Cc4ccc(F)cc4C3CC(C)=O)cc2)cn1 (stereo not given) | · | · | · | · | · | –
Cc1ccc(/C(N)=N/OC(=O)COc2cccc3ccccc23)cc1 | · | · | · | · | · | –
COc1ccc2cc(C(=O)NCc3ccccc3)c(=O)oc2c1 | 43 | – | – | ? | 13 | –
O=C(Nc1nccs1)c1ccc(COc2ccc(Cl)cc2)o1 | 55 | – | · | ? | 30 | –
CC(Sc1nnnn1C)C(=O)Nc1ccccc1 (stereo not given) | – | – | – | – | – | –
COc1ccc(N2CC(C(=O)N/N=C/c3cc([N+](=O)[O-])ccc3O)CC2=O)cc1 (stereo not given) | – | ? | – | – | – | –
O=C(COc1ccc(C(=O)NCCc2ccccc2)cc1)Nc1ccccc1 | – | – | – | 4.1µM | – | –
CCN(C(=O)CSc1nnc(C)n1-c1ccccc1)C1CCS(=O)(=O)C1 (stereo not given) | – | – | – | – | – | –
COC(=O)c1ccccc1NC(=O)c1ccc(COc2ccc(C)c(C)c2)o1 | – | ? | – | – | – | –
Cc1cc(C)n(-c2nc(Nc3ccccc3)nc(-n3nc(C)cc3C)n2)n1 | – | ? | – | – | – | –
CCCC(=O)n1nc(-c2ccc(C)cc2)nc1NCc1ccco1 | 76.1 | – | – | – | 31.7 | –
CCc1ccc(NC(=O)COc2coc(CN3CCc4ccccc4C3)cc2=O)cc1 | · | 9.3µM | – | ? | · | –
C=CCNC(=O)O/N=C/c1csc([N+](=O)[O-])c1 | 32 | – | – | ? | – | –
NC(=O)c1ccccc1NC(=O)CSC1=NCCS1 | – | – | ? | ? | 11 | –
O=[N+]([O-])c1ccc(S(=O)(=O)N/N=C/c2cccs2)cc1 | 27 | – | – | – | 20 | –
CCNC(=S)N1CCC(C(O)(c2ccccc2)c2ccccc2)CC1 | – | – | – | ? | – | –
CC(=O)N1CCN(C(=O)c2oc3ccccc3c2C)CC1 | – | – | – | – | – | –
SMILES | Shiga toxin inh | Pf growth 48h | SARS PLpro yeast | Pf growth 96h | Cycloheximide cs | AMA1-RON2 inh
COc1cccc(C=NNc2nnc(NN=Cc3cccc(OC)c3OC)c3ccccc23)c1OC | · | · | · | · | · | –
S=c1nc(C2CC2)n(-c2ccccc2)[nH]1 | – | – | – | – | – | –
CCCn1cnc2c(sc3nc4c(cc32)CSC(C)(C)C4)c1=O | 37 | – | – | – | 25 | –
Cc1ccc(Oc2nc(-c3cccnc3)nc3ccccc23)c([N+](=O)[O-])n1 | – | – | – | – | – | –
O=C(COC(=O)c1ccco1)c1ccc2ccccc2c1 | – | – | – | · | 55.9 | –
CC12CCC(=O)N1C(C(=O)Nc1ccc(S(=O)(=O)N3CCCCC3)cc1)CS2 (stereo not given) | · | ? | – | – | · | –
O=C(Nc1ccc(S(=O)(=O)Nc2nccs2)cc1)c1cnc(Cl)c(Cl)c1 | – | ? | – | ? | – | –
CCOC(=O)SC1=N/C(=C\c2ccc(N(C)C)cc2)C(=O)S1 | – | – | – | –[5.75 µM] | – | ?
CCOc1ccc(N(CC(=O)Nc2ccccc2OC)S(C)(=O)=O)cc1 | – | – | – | – | – | –
Cc1cc(Oc2cc(NN3CCCCC3)c([N+](=O)[O-])cc2[N+](=O)[O-])c(C(=O)c2ccccc2)cc1Cl | – | ? | – | 8.3µM | – | ?
C(=NNc1ccc2ccccc2n1)c1ccccn1 | · | · | · | · | · | –
COc1ccccc1N1CCN(C(=O)c2ccc(N(C)S(=O)(=O)c3ccccc3)cc2)CC1 | – | ? | – | – | – | –
Cc1cc(Cl)c2oc(C(=O)N3CCN(c4cccc(C)n4)CC3)c(C)c2c1 | · | – | – | 3.7µM | 46.6 | ?
O=C(NNC(=S)NC1CCCCC1)c1sc2ccccc2c1Cl | – | – | ? | – | 10.2 | –
CCC(C)NC(=O)Cn1cnc2sc(C)c(S(=O)(=O)N3CCCCC3)c2c1=O (stereo not given) | – | – | – | – | – | –
CCC(C)NC(=O)CSc1nnc(-c2cc(-c3ccc(C)cc3)nc3ccccc23)n1N (stereo not given) | – | · | – | 12µM | – | –
COC(=O)C1(C(=O)OC)C(C(=O)c2ccccc2)C1c1ccccc1 (stereo not given) | · | · | · | · | · | –
Cc1sc2nc(CN3CCCC3)nc(N3CCN(C(=O)c4ccco4)CC3)c2c1C | – | ? | – | 3.7µM | – | –
Cc1cc(C)c(NC(=S)N(Cc2cccnc2)Cc2ccco2)c(C)c1 | – | – | – | – | – | –
O=C(Nc1nc(-c2cc(Cl)sc2Cl)cs1)c1ccccc1 | 167 | · | – | ? | 49 | –
COc1ccc2c(c1OC)C(C1c3c(cc4c(c3OC)OCO4)CCN1C)OC2=O (stereo not given) | – | ? | – | ? | – | –
CC1(C)O[C@@H]2C[C@H]3[C@H]4C[C@H](F)C5=CC(=O)CC[C@]5(C)[C@@H]4[C@H](O)C[C@]3(C)[C@]2(C(=O)CO)O1 | · | – | · | – | · | ·
O=C(/C=C/c1c(Cl)cccc1Cl)Nc1ccncc1 | – | · | – | ? | 13.4 | –
CCC1(O)CC2CN(CCc3c([nH]c4ccccc34)C(C(=O)OC)(c3cc4c(cc3OC)N(C=O)C3C(O)(C(=O)OC)C(OC(C)=O)C5(CC)C=CCN6CCC43C65)C2)C1 (stereo not given) | · | · | · | · | · | –
C/C(=N/NC(=O)c1ccc(C)s1)c1cccc(NC(=O)COc2ccc(Cl)cc2Cl)c1 | – | · | – | – | – | –
SMILES | Shiga toxin inh | Pf growth 48h | SARS PLpro yeast | Pf growth 96h | Cycloheximide cs | AMA1-RON2 inh
O=C(Cn1cnc2c(cnn2-c2ccccc2Cl)c1=O)N1CCc2ccccc21 | – | ? | – | · | – | –
COc1ccc(-c2csc(NC(=O)C3COc4ccccc4O3)n2)cc1OC (stereo not given) | – | – | – | ? | – | –
O=C(CCC(=O)N1CCCCC1)Nc1ccc(Cl)c(Cl)c1 | – | – | – | 11.7µM | – | –
OCCC1CN(Cc2ccon2)CCN1CCc1ccccc1 (stereo not given) | – | – | – | 13µM | – | –
Cc1cccc(NC(=O)c2c(NC(=O)c3ccccc3)sc3c2CCCC3)c1 | – | · | · | · | – | ·
Cc1onc(-c2c(F)cccc2Cl)c1C(=O)NCc1ccc(F)cc1 | – | – | – | – | – | –
Cn1c2cc(S(C)=O)sc2c2cnn(Cc3ccccc3F)c(=O)c21 (stereo not given) | – | · | · | · | – | ·
COc1cccc([C@@H]2CC=C(C(=O)O)[C@H](c3ccc(Cl)cc3)N2S(=O)(=O)c2ccc(C)cc2)c1 | · | ? | – | 9.3µM | · | –
